{"source": "PubChem BioAssay AID2284353", "about": "(EPA ToxCast)", "note": "Inconclusive results are not listed. Calls of active or inactive are those of the source. Rule for the calls: active = hit-call score of the fitted dose curve at least 0.9, where 1 is the maximum; inconclusive = response in the unintended direction; inactive = score below 0.9.", "data": [{"test_system": "Japanese medaka Peroxisome Proliferator-activated Receptor gamma (PPARg), gene 100304459", "assay": "ATG_jmPPARg_EcoTox2: Attagene TRANS-FACTORIAL EcoTox-2 HepG2 Assay for Japanese medaka Peroxisome Proliferator-activated Receptor gamma (PPARg)", "experimental": "ATG_EcoTox2 is a cell-based, multiplexed assay created by modifying the existing Attagene TRANS-FACTORIAL system to include a panel of nuclear receptors from some or all the following species: human (Homo sapiens), african clawed frog (Xenopus laevis), rainbow trout (Oncorhynchus mykiss), japanese medaka (Oryzias latipes), and zebrafish (Danio rerio). The ECOTOX2-FACTORIAL format uses HepG2, a human liver cell line, with measurements taken at 24 hours after chemical dosing in a 24-well plate. ATG_jmPPARg_EcoTox2 is one of 29 assay components calculated in the ATG_EcoTox2 assay. It is designed to make measurements of mRNA induction, a form of inducible reporter, as detected with fluorescence intensity signals by Reverse transcription polymerase chain reaction (RT-PCR) and Capillary electrophoresis technology.The assay endpoint ATG_jmPPARg_EcoTox2 was analyzed in the positive analysis fitting direction relative to DMSO as the negative control and baseline of activity. Using a type of inducible reporter, measures of mRNA for gain-of-signal activity can be used to understand the reporter gene at the transcription factor-level as they relate to the gene PPARg. Furthermore, this assay endpoint can be referred to as a primary readout, because this assay has produced multiple assay endpoints where this one serves a reporter gene function. To generalize the intended target to other relatable targets, this assay endpoint is annotated to the nuclear receptor intended target family, where the subfamily is non-steroidal.\nHuman liver HepG2 cells are transiently transfected with multiple reporter transcription units (MRTUs) in 6-well plates using FuGene 6 reagent (Roche; 3 ml FuGene/1 mg DNA). The MRTU constructs are regulated by a cis-regulating element (promoter). Each RTU expresses a GAL4-UAS that regulates the transcription of a nearby target reporter gene sequence. A major difference between the CIS and TRANS system is that in CIS activities of endogenous TFs are measured, whereas the TRANS assay evaluates changes in activities of exogenous, chimeric NR-Gal4 proteins. […] At the end of 24 hour incubation, total RNA was isolated using TriZol reagent (Invitrogen). The isolated RNA is then reverse-transcribed using oligo(dT) primer and Mo-MLV reverse transcriptase (Invitrogen) with DNAse I (Ambion) treatment for 30 min. The one-tenth of the produced cDNA was amplified by PCR using Taq DNA polymerase (Invitrogen) and two reporter sequence-specific primers. The PCR products were fluorescently labeled by primer extension with 6-arboxyfluorescein (6-FAM) 5'-labeled reporter sequence-specific primer (2 min at 95 C, 20 s at 68 C and 10 min at 72 C) and these products were digested with 5U of HpaI (New England Biolabs) for 2h at 37 C. The fragments were purified using Qiaquick PCR columns (Qiagen), analyzed on an ABI 3130xL genetic analyzer (Applied Biosystems) with peak positions identified by using a set of X-rhodamine (ROX)-labeled MapMarker1000 molecular weight standards (BioVentures). The raw capillary electrophoresis data was processed using Attagraph software (Attagene).", "values": [{"smiles": "CCCCOCN(C(=O)CCl)c1c(CC)cccc1CC", "AC50": "4.6 µM (active)"}, {"smiles": "O=S(=O)(O)C(F)(F)C(F)(F)C(F)(F)C(F)(F)C(F)(F)C(F)(F)F", "AC50": "76.1 µM (active)"}, {"smiles": "O=P(Oc1ccccc1)(Oc1ccccc1)Oc1ccccc1", "AC50": "30.6 µM (active)"}, {"smiles": "[Cl][Sn]([c]1ccccc1)([c]1ccccc1)[c]1ccccc1", "AC50": "0.382 µM (active)"}, {"smiles": "O=C(O)C(F)(F)C(F)(F)C(F)(F)C(F)(F)C(F)(F)C(F)(F)C(F)(F)F", "AC50": "75 µM (active)"}]}]}
